Compounds with a hit are over-represented: about 5.4% of the library has one in this group of screens.
p53 reactivator: mutant p53 re-activation in reporter cells; H1299 p53-A138V BP100-luciferase reporter, luminescence, 24 h; Potency, µM (highest dose often 92.2 µM), for inactives: top-dose activity change, positive = activation, usual class: activators; 320,000 tested, 0.063% active; also: potency is read from the fitted curve at half-maximal effect; % of control where 0% means no effect; nearly all actives have a fitted effect of over 45% in size
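H1299 (p53-null), stable ts p53-A138V + BP100-Luc; 1000 cells/well, Opti-MEM/10% FBS; cpd 4 pt, 1:5; 24 h, 37 deg C, 5% CO2; detection reagent 10 min RT; luminescence.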
CtBP-E1A blk: blocks the CtBP interaction with E1A | AlphaScreen GST-E1A/His-CtBP binding, 1536-well; hits give low values | 340,000 tested, 0.49% active | activity change, % (no concentration beside the values); in the data active = activity change below about -65%; inconclusive = mostly about -30% to -63%; also: % is scaled to controls: 0 for no effect and ±100 for the full control effect
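Homogeneous bead-based format: GST-tagged E1A captured on glutathione donor beads, His-tagged CtBP on nickel acceptor beads; compounds precede bead addition by 2 h at 37 °C.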
Gal4-VP16 FLuc: inhibits Gal4-VP16 luciferase reporter, ROR gamma counter-screen; Drosophila S2 Gal4-VP16 UAS-luciferase, luminescence, 20 h; Potency, µM (titrated, usually from 53.6 µM), for inactives: top-dose activity, negative = inhibition, usual class: inhibitors; 310,000 tested, 3.5% active;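 also: Gal4-VP16 expression switched on by copper sulfate through the metallothionein promoter; potency is read from the fitted curve at half-maximal effect; % is scaled to controls: 0 for no effect and ±100 for the full control effect; nearly all actives have a fitted effect of over 50% in size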
RORg inh: ROR gamma (mouse) transcription inhibition; P51450; Drosophila S2 Gal4-RORgamma UAS-luciferase reporter, 20 h; Potency, µM (doses to about 53.6 µM), for inactives: at the top dose activity change, negative = inhibition, hits mostly inhibitors; 310,000 tested, 5.4% active; also: potency is read from the fitted curve at half-maximal effect; % is scaled to controls: 0 for no effect and ±100 for the full control effect; nearly all actives have a fitted effect of over 60% in size
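A Gal4/UAS one-hybrid system in insect cells: metallothionein-promoter Gal4–ROR gamma fusion plus Photinus luciferase reporter. Copper sulfate 700 uM final, 20 hr ambient incubation, luminescent detection after 10 min with reagent.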
Six1-Eya2 blk: Six1/Eya2 interaction inhibition; Q15475+O00167; AlphaScreen GST-Six1/His-Eya2 binding, biochemical; hits give low values; activity change, % (test concentration not listed); 360,000 tested, 0.56% active; AID 651725; in the data active = activity change below about -65%; inconclusive = mostly about -30% to -63%; also: % is scaled to controls: 0 for no effect and ±100 for the full control effect
Target sequence (O00167 whole entry, looked up): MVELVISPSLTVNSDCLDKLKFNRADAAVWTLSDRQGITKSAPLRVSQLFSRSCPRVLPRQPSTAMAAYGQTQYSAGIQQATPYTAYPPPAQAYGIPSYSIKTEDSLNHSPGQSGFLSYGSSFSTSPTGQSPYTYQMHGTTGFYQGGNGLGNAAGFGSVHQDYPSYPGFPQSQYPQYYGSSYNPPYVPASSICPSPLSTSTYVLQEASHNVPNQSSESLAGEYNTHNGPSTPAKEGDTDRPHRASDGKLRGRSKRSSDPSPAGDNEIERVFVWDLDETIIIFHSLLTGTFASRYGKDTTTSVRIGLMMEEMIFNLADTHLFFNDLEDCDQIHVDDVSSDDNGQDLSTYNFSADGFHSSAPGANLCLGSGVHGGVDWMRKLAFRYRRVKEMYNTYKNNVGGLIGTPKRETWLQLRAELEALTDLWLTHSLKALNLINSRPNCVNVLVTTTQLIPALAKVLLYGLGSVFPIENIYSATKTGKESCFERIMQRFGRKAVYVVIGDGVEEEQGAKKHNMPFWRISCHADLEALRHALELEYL
Target sequence (Q15475 whole entry, looked up): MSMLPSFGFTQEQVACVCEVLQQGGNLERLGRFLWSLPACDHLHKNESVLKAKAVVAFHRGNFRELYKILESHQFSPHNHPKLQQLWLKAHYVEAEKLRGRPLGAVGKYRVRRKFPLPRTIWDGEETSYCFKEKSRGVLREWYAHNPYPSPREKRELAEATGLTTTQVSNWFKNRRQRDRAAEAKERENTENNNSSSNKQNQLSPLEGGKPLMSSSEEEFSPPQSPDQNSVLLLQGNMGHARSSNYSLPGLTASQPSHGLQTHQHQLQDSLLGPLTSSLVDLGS
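Compounds are tested against tagged Six1 and Eya2 proteins bridged by glutathione donor and nickel acceptor beads; after a one-hour incubation at 37 °C without light, AlphaScreen emission is recorded.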
Active calls of the source: *; ! = not confirmed by another sample; [ ] = dose if it differs, or a comment. Unless noted, calls follow the shape of the dose curve; as a rule, active = well fitted curve in the direction sought with a large enough effect; inconclusive = small, poorly fitted or top-dose-only effect, or another doubt; inactive = no such curve, though single readings can be large; an effect the other way counts as inactive or inconclusive.

`Cc1ccc(-c2nn(-c3ccccc3)cc2/C=N/NC(=O)c2ccncc2)o1` gave p53 reactivator 15%, CtBP-E1A blk -18, Gal4-VP16 FLuc 11µM*, RORg inh 2.8µM* and Six1-Eya2 blk -26.
Screening CC1S/C(=N/N=C/c2ccco2)NC1=O (configuration not stated) returned p53 reactivator 2%, CtBP-E1A blk -9, Gal4-VP16 FLuc inconclusive, RORg inh 11µM* and Six1-Eya2 blk 4.
`Cc1nc2cnc(Oc3cccc(Cl)c3)nc2n(Cc2ccc(F)cc2)c1=O` gave Gal4-VP16 FLuc -7% and RORg inh inconclusive.
CC(C)C[C@H](NC(=O)c1nc[nH]c1C(=O)NCC(=O)OC(C)(C)C)C(=O)OC(C)(C)C was read as p53 reactivator -3%, CtBP-E1A blk 0, Gal4-VP16 FLuc inconclusive, RORg inh 7.1µM* and Six1-Eya2 blk 2.
For CN1CCN(C(=S)NC(=O)c2ccc(C(C)(C)C)cc2)CC1 the results were p53 reactivator -3%, CtBP-E1A blk 0, Gal4-VP16 FLuc 2.5µM*, RORg inh 1.4µM* and Six1-Eya2 blk 22.
COC(=O)c1ccc(C(=O)NC(=S)Nc2nc3c(s2)CCCC3)cc1 was read as p53 reactivator inconclusive, CtBP-E1A blk -11, Gal4-VP16 FLuc 7.1µM*, RORg inh 2.2µM* and Six1-Eya2 blk 0.
Screening CC(=O)N1CN(CCCn2ccnc2)Cc2c1sc1c2CCCC1 returned p53 reactivator 4%, CtBP-E1A blk -11, Gal4-VP16 FLuc 2%, RORg inh 8% and Six1-Eya2 blk -6.
COC(=O)C1=C[C@@H](C(=O)OC)C2C3=C(C(=O)[C@@]2(C)NC(=O)c2ccccc2)[C@H](C)[C@@H]2C(=O)NC(=O)[C@@H]2[C@@H]3C1 (some centres not stated) was read as Gal4-VP16 FLuc 9% and RORg inh -6%.
Screening Nc1nc(Nc2ccccc2)sc1C(=O)c1ccccc1 returned p53 reactivator inconclusive, CtBP-E1A blk -21, Gal4-VP16 FLuc inconclusive, RORg inh -33% and Six1-Eya2 blk inconclusive.
Screening C=C(C)Cn1c(=S)[nH]c2ccccc2c1=O returned CtBP-E1A blk 2, Gal4-VP16 FLuc 11µM*, RORg inh 4µM* and Six1-Eya2 blk 5.
Screening O=c1c(Cc2c(F)cccc2Cl)c(O)ccn1CCc1ccccn1 returned p53 reactivator 7%, CtBP-E1A blk 3, Gal4-VP16 FLuc -17%, RORg inh -4% and Six1-Eya2 blk 5.
Cc1[nH]n(-c2ccccc2)c(=O)c1N=Nc1ccc(C(=O)O)cc1 was read as p53 reactivator 1%, CtBP-E1A blk -4, Gal4-VP16 FLuc 15%, RORg inh 31% and Six1-Eya2 blk -3.
CC(C)NC(=S)N/N=C/c1c[nH]c2ccccc12 was read as p53 reactivator 14%, CtBP-E1A blk -5, Gal4-VP16 FLuc 1.4µM*, RORg inh 3.5µM* and Six1-Eya2 blk -13.
For COc1ccc(-c2csc(N3N=C(C)C(C)C3=O)n2)cc1 (configuration not stated) the results were p53 reactivator 28%, CtBP-E1A blk -17, Gal4-VP16 FLuc inconclusive, RORg inh 8.9µM* and Six1-Eya2 blk -1.
CC(C)Cc1nnc(NC(=O)c2cc(-c3ccccc3)nc3ccccc23)s1 was read as p53 reactivator 3%, CtBP-E1A blk -5, Gal4-VP16 FLuc inconclusive, RORg inh 4.5µM* and Six1-Eya2 blk 2.
`Cc1ccc(N=Nc2ccc(O)c3ncccc23)cc1C` gave p53 reactivator 0%, CtBP-E1A blk -5, Gal4-VP16 FLuc 0.5µM*, RORg inh 0.14µM* and Six1-Eya2 blk -18.
Screening CN(C)c1ccc(N=Nc2ccccc2C(=O)OCC(=O)NC2CCCC2)cc1 returned p53 reactivator inconclusive, CtBP-E1A blk -66*, Gal4-VP16 FLuc -4%, RORg inh inconclusive and Six1-Eya2 blk -71*.
Screening Cc1cccc(-n2c(-c3ccccc3)c[nH]c2=S)c1C returned p53 reactivator 14%, CtBP-E1A blk -16, Gal4-VP16 FLuc 7.1µM*, RORg inh 2.2µM* and Six1-Eya2 blk -15.
For CC(NC(=S)Nc1ccc(F)cc1)c1ccccc1 (configuration not stated) the results were p53 reactivator inconclusive, CtBP-E1A blk 12, Gal4-VP16 FLuc 7.9µM*, RORg inh 7.1µM* and Six1-Eya2 blk 3.
Cc1nn(CCCC(=O)Nc2cc(Oc3ccc(F)cc3)cc([N+](=O)[O-])c2)c(C)c1[N+](=O)[O-] was read as p53 reactivator 4%, CtBP-E1A blk 4, Gal4-VP16 FLuc 10µM*, RORg inh inconclusive and Six1-Eya2 blk -6.
Screening COc1cc(/C=N/NC(=O)Cn2nnc3ccccc32)ccc1O returned p53 reactivator -6%, Gal4-VP16 FLuc 7%, RORg inh 6% and Six1-Eya2 blk -1.
Screening COCCn1c(SCC(=O)Nc2ccc(F)cc2F)nc2c([nH]c3ccccc32)c1=O returned p53 reactivator 21%, CtBP-E1A blk -2, Gal4-VP16 FLuc -7%, RORg inh -20% and Six1-Eya2 blk 9.
For CCC(C)[C@H]1CNC(=S)N1CCc1cccc2ccccc12 (some centres not stated) the results were p53 reactivator -2%, CtBP-E1A blk -5, Gal4-VP16 FLuc 4.5µM*, RORg inh 2.5µM* and Six1-Eya2 blk -6.
Cc1cc(S(=O)(=O)N2CCCOC2CNC(=O)C(=O)NCc2cccs2)ccc1F (configuration not stated) was read as p53 reactivator -42%, CtBP-E1A blk 1, Gal4-VP16 FLuc -1%, RORg inh -5% and Six1-Eya2 blk -5.
For COc1cccc(-c2cc(=O)c3ccc(OC)cc3o2)c1 the results were Gal4-VP16 FLuc -1% and RORg inh 1%.
FC(F)Sc1ccc(NC(=S)NCC2CCCCC2)cc1 was read as p53 reactivator inconclusive, CtBP-E1A blk 5, Gal4-VP16 FLuc 10µM*, RORg inh 8.9µM* and Six1-Eya2 blk 0.
For O=C(Nc1ccc2c(c1)OCO2)c1ccccc1 the results were p53 reactivator inconclusive, CtBP-E1A blk 3, Gal4-VP16 FLuc -3%, RORg inh -19% and Six1-Eya2 blk 9.
For S=P(c1ccc(N2CCOCC2)cc1N1CCOCC1)(N1CCOCC1)N1CCOCC1 the results were p53 reactivator -15%, CtBP-E1A blk 0, Gal4-VP16 FLuc 2%, RORg inh -3% and Six1-Eya2 blk 20.
`C/C(=N\NC(=S)NCc1ccccc1)c1ccc(Br)cc1` gave p53 reactivator -7%, CtBP-E1A blk -21, Gal4-VP16 FLuc 0.5µM*, RORg inh 0.28µM* and Six1-Eya2 blk -10.
Screening CSc1cccc(NC(=S)N(CCC(C)C)C(C)c2ccncc2)c1 (configuration not stated) returned p53 reactivator 0%, Gal4-VP16 FLuc inconclusive, RORg inh inconclusive and Six1-Eya2 blk -12.

Bioassay records deposited in PubChem BioAssay by National Center for Advancing Translational Sciences (NCATS).
